Assay outcomes deposited in PubChem by several laboratories.
VLA-4 inh: inhibition in human VLA-4 binding assay, primary screen, VLA-4 allosteric modulator project, MLPCN library, flow cytometry, VLA-4 expressing cells | AID 2557, 2010 | Integrin alpha-4 (Homo sapiens), P13612 | ligand binding flow cytometry | hit rate 0.2% among 330,000 | inhibition, % (about 7 µM as worked out from the volumes in the protocol)
GRK2 inh: compounds blocking aptamer binding on GRK2 – biochemical, human GRK2, bead flow cytometry, HTS, primary screen | FAM-aptamer displacement from GRK2 | inhibition of aptamer binding, % at 10 µM | hit rate 0.59% among 330,000 | AID 488847, 2010;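 active means inhibition of aptamer binding above 40%, roughly 3 SD of noise, on plates passing a quality check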;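 further: median bead fluorescence of bound FAM aptamer so fluorescent compounds give negative values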
LANA-H2B inh: blockers of LANA interaction with H2A/H2B – biochemical, FP readout, HTS, primary screen; hit rate 0.6% among 320,000; AID 2629, 2010; Protein LANA1 (Human herpesvirus 8 type P (isolate GK18)), Q9QR71; inhibition, % (test concentration not listed); cell-free LANA-H2A/H2B peptide, fluorescence polarization; in the data active means inhibition mostly above about 10%, no sharp cut-off; inactive means mostly below about 6.7%
Target sequence (Q9QR71 whole entry, looked up): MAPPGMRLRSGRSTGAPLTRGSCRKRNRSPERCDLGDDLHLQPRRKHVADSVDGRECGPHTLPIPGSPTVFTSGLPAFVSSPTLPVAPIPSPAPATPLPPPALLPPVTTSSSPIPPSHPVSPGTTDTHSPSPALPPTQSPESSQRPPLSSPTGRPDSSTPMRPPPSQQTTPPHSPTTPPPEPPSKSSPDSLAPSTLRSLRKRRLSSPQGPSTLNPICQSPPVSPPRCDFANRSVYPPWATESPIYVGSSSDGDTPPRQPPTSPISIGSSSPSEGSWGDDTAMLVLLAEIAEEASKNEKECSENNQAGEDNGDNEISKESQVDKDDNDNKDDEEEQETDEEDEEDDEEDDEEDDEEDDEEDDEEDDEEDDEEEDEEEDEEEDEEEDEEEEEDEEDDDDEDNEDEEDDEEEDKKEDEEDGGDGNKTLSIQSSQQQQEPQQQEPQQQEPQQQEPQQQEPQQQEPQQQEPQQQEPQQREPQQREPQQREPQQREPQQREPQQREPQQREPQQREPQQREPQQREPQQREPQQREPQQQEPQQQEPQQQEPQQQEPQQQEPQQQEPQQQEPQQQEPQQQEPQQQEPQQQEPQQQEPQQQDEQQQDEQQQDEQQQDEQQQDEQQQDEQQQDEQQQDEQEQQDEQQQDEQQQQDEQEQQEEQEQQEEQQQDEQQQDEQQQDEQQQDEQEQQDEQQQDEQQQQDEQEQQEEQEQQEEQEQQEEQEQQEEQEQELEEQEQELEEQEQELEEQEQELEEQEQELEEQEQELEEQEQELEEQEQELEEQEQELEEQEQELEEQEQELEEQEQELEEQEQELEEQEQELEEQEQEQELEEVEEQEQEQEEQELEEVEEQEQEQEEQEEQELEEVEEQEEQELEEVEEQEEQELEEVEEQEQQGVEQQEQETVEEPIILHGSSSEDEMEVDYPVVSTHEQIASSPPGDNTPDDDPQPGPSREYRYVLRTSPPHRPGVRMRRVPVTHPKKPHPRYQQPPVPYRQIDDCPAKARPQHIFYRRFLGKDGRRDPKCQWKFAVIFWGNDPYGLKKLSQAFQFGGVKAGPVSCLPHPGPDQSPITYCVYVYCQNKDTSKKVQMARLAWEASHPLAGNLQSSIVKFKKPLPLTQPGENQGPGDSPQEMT
HDAC3 inhib: HDAC3 deacetylase inhibitors, primary screen, biochemical, fluorescence, cell-free homogeneous. hit rate 0.15% among 320,000. Histone deacetylase 3 (Homo sapiens), O15379. inhibition, % at 8.3 µM. recombinant HDAC3, fluorogenic peptide/trypsin coupled; in the data active means inhibition above about 26%, passing the limit was not always enough
PKD1 kinase inh: inhibitors of human PKD1 kinase, biochemical, fluorescence polarization; hit rate 0.056% among 200,000; Serine/threonine-protein kinase D1 (Homo sapiens), Q15139; PKD1 kinase fluorescence polarization assay; inhibition, % (test concentration not listed)
Pemphigus Ab inh: inhibitors of pemphigus antibody binding to DSG3, primary screen, biochemical, bead-based, flow cytometry, scFv-GFP; binding (percent of control), % at 10 µM; hit rate 0.48% among 310,000; DSG3-coupled beads, scFv-anti-DSG3-GFP binding; hits give low values;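 active means binding more than 3 SD below its plate's average and above zero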;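 further: hits lower antibody fragment binding to DSG3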
GRK2 inh confirm: GRK2 aptamer-displacing inhibitors, retest, confirmation, biochemical, cherry pick 1, bead flow cytometry | shares compounds with GRK2 inh | bead-bound GRK2, FAM-aptamer displacement | aptamer displacement, % at 10 µM | hit rate 4% among 2,000;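 active means aptamer displacement above 40%, near three times the noise of non-fluorescent compounds, on plates passing quality checks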;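 further: negative values mostly reflect intrinsic compound fluorescence rather than true enhancement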
FAM quench CP1: aptamer fluorescence quenching in GRK2 counter-screen | AID 504580 | Carboxyfluorescein RNA aptamer on beads, flow cytometry quenching; hits give low values | shares compounds with GRK2 inh | 2,000 tested, under 10 active | fluorescence response (% of DMSO), % at 10 µM;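 active means compounds that quench the bead-bound fluorescent RNA probe, cutting fluorescence to under half of the solvent control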;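 further: counterscreen run without GRK2 so only probe quenching by compound is measured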
GRK2 CP2: GRK2 aptamer-displacing inhibitors, hit retest, confirmation, biochemical, cherry pick 2, bead flow cytometry | 360 tested, under 10 active | bead-bound GRK2, FAM-aptamer displacement | shares compounds with GRK2 inh | inhibition of aptamer binding, % at 10 µM;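 active means inhibition of aptamer binding above 40%, about triple the noise seen with nonglowing compounds, on plates passing quality control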;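 further: negative values mostly come from compounds that fluoresce themselves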
FAM quench SP: counter-screen for GRK2 binding hits: quenchers of fluorescent RNA aptamer | shares compounds with GRK2 inh | carboxyfluorescein RNA aptamer beads, flow cytometry quenching; hits give low values | fluorescence response vs DMSO, % at 10 µM | 360 tested, under 10 active | AID 588494;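 active means response vs DMSO under 50%, meaning signal dropped by over half, treated as fluorescence quencher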;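 further: labelled aptamer on streptavidin beads without GRK2 as a quench counter-screen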
Hits are given with their value; – = inactive; · = no result shown. In the library only some 1.8% were active in any assay of this set; here they are far more common. Unless noted, no stated cut-off is given here; in the data, active means inhibition above about 50%; inactive means the rest.

SMILES | VLA-4 inh | GRK2 inh | LANA-H2B inh | HDAC3 inhib | PKD1 kinase inh | Pemphigus Ab inh | GRK2 inh confirm | FAM quench CP1 | others
O=C(O)c1ccc(N2C(=O)c3cccc4c(C(=O)O)ccc(c34)C2=O)cc1 | – | 70.0 | – | – | – | · | – | –
COC(=O)CCC(=O)NS(=O)(=O)c1ccc(N=NN2CCOCC2)cc1 | – | – | – | – | – | – | · | ·
Cc1oc2c(c(C)cc3oc(=O)c(CC(=O)NCCCN4CCCC4=O)c(C)c32)c1C | – | – | – | – | · | – | – | –
O=C(c1ccc(CSc2nc3ccncc3[nH]2)cc1)N1CCCCCC1 | – | 68 | – | · | · | – | – | –
CCCCN(C(=O)c1cccc(-n2cccc2)c1)c1c(N)n(Cc2ccccc2)c(=O)[nH]c1=O | – | 46 | – | – | · | – | – | –
O=C(NCc1ccccn1)C1CCN(Cc2cnn(-c3ccccc3)c2-n2cccc2)CC1 | – | – | – | – | – | – | – | –
CCOc1ccc(C(C)NC(=O)Cc2ccccc2)cc1OCC (stereo unspecified) | – | – | – | – | – | – | · | ·
O=C1C=C(c2cc3ccccc3s2)CCC1 | – | – | – | – | · | – | · | ·
Nc1c(C(=O)N/N=C/c2cccnc2)oc2nc(-c3ccccc3)cc(-c3ccco3)c12 | – | – | – | – | · | – | · | ·
COc1ccccc1CNc1ccc(CNc2ncn[nH]2)cc1 | – | 52.0 | – | – | – | – | – | –
CC(=O)Nc1ccc(C(=O)OCC(=O)NCc2cccs2)cc1 | – | – | – | – | · | – | · | ·
COc1ccc([C@@H]2CC=C(C(=O)O)[C@H](c3ccc(Br)cc3)N2S(=O)(=O)c2ccc(C)cc2)cc1OC | – | – | · | – | · | – | · | ·
Cc1sc2c(c1C)C(=O)/C(=C\Nc1ccccn1)S(=O)(=O)N2C | – | 57 | – | – | · | – | – | –
O=c1c2cc(Br)ccc2nc2n1CCCCC2 | – | – | – | – | – | · | · | ·
Cc1ccc(S(=O)(=O)n2nc(OC(=O)c3ccccc3C)cc2N)cc1 | – | – | – | – | · | – | · | ·
COc1ccc(N2CCN(C(=O)NC(=O)c3ccccc3)CC2)cc1 | – | 57 | – | – | · | – | · | · | GRK2 CP2=–;FAM quench SP=–
Cc1cccc(Oc2ccc(S(=O)(=O)N3CCCCC3)cc2NC(=O)C2=COCCO2)c1 | – | – | – | – | · | – | – | –
O=C(C1COc2ccccc2O1)N1CCN(c2ccc([N+](=O)[O-])cc2)CC1 (stereo unspecified) | – | 98 | – | – | · | – | – | –
Cc1ccc(-c2csc3ncn(CC(=O)NCC(c4ccco4)N4CCCC4)c(=O)c23)cc1 (stereo unspecified) | – | 78 | – | – | · | – | – | –
CN1CCN(C(=O)C2CCC(CNS(=O)(=O)c3cccc4cccnc34)CC2)CC1 (stereo unspecified) | – | – | – | – | – | – | · | ·
Cc1cc(C)cc(N(CC(=O)O)S(=O)(=O)c2c(C)noc2C)c1 | – | – | – | – | – | – | · | ·
COc1ccc(N(CC(=O)Nc2cc(C)ccc2C)S(=O)(=O)c2c(C)noc2C)cc1 | – | – | – | – | · | – | · | ·
CC1CC(C)CN(S(=O)(=O)c2cccc(C(=O)OCCN3CCCC3=O)c2)C1 (stereo unspecified) | – | 89 | – | – | – | · | – | –
